Results as given in the supplement of paper PMC10849652.
Of roughly 7,900 targets only a part is listed; those with a hit were picked by preference. About 0.6% of all pairs of compound and target were hits.

Key:
Assay in all cases: log2 fold change, soluble protein after heating vs DMSO (PISA); higher = thermal stabilisation; K562 cells, 10 uM, 30 min; active = over 0.2 and 3.5 SD of the protein, either way, in both replicates (recomputed)
[1] = compound: CC1=C(C=C(C=C1)NC(=O)C2=CC(=CC=C2)C(C)(C)C#N)NC3=CC4=C(C=C3)N=CN(C4=O)C
Procedure, shortened: (§1)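 K562 cells (2×10^6 cells/mL) were treated with 10 μM compound for 30 min, and aliquots were heated for 3 min over 48°C-58°C. Pooled aliquots were extracted in PBS with 0.5% NP-40 at 4°C, and the supernatant after 21,000xg for 90 min was measured by TMTpro 16plex LC-MS/MS with channel sums equalised. Reported thermal stability, relative to control samples and from duplicates, is a log2 fold change.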

[2] = compound: CC1=C(C=C(C=C1)NC(=O)C2=CC(=CC=C2)N(C)C)NC(=O)C3=CC=C(C=C3)O
Procedure, shortened: as §1

[3] = compound: CC1=CC=C(C=C1)SC2=C3C=C(SC3=CN=C2)C(=O)N
Procedure, shortened: as §1

[4] = compound: CC1=NC(=CC=C1)C2=C(N=C(N2)C(C)(C)C)C3=CC4=NC=CN=C4C=C3
Procedure, shortened: as §1

[5] = compound: CCCCN(Cc1ccc(C(=O)NO)cc1)C(=O)Nc1ccccc1 [Nexturastat A]
Procedure, shortened: as §1

[6] = compound: CCCS(=O)(=O)Nc1ccc(F)c(C(=O)c2c[nH]c3ncc(-c4ccc(Cl)cc4)cc23)c1F [vemurafenib]
Procedure, shortened: as §1

[7] = compound: CCCS(=O)(=O)Nc1ccc(F)c(C(=O)c2c[nH]c3ncc(Cl)cc23)c1F
Procedure, shortened: as §1

[8] = compound: CCCc1cc(C)[nH]c(=O)c1CNC(=O)c1cc(-c2ccnc(N3CCN(C)CC3)c2)cc2c1cnn2C(C)C
Procedure, shortened: as §1

[9] = compound: CCN(CC)Cc1ccc2cc(COC(=O)Nc3ccc(C(=O)NO)cc3)ccc2c1 [givinostat]
Procedure, shortened: as §1

[10] = compound: CCN(CCCOc1ccc2c(Nc3cc(CC(=O)Nc4cccc(F)c4)[nH]n3)ncnc2c1)CCOP(=O)(O)O [barasertib]
Procedure, shortened: as §1

[11] = compound: CC[C@@H]1C(=O)N(C)c2cnc(Nc3ccc(C(=O)NC4CCN(C)CC4)cc3OC)nc2N1C1CCCC1
Procedure, shortened: as §1

[12] = compound: CC[C@@H]1C(=O)N(C)c2cnc(Nc3ccc(C(=O)N[C@H]4CC[C@H](N5CCN(CC6CC6)CC5)CC4)cc3OC)nc2N1C(C)C [volasertib]
Procedure, shortened: as §1

[13] = compound: CC[C@H](C)N1C=C(C2=C(C=C(C=C21)C3=CN=C(C=C3)N4CCNCC4)C(=O)NCC5=C(C=C(NC5=O)C)C)C
Procedure, shortened: as §1

[14] = compound: CC[C@H](C)[C@@H](C(=O)N[C@@H]([C@@H](C)O)C(=O)N[C@@H](CC(C)C)C(=O)[C@]1(CO1)C)NC(=O)[C@H]([C@@H](C)CC)N(C)C(=O)C [epoxomicin]
Procedure, shortened: as §1

[15] = compound: CCn1c(C(=O)N(C2CC2)C2CC2)cc2c3c(ncn3C)c(Nc3cc(C)n(C)n3)nc21
Procedure, shortened: as §1

[16] = compound: CCn1cc(-c2ccnc3[nH]c(-c4cccc(CN(C)C)c4)cc23)c(-c2ccc(NC(=O)N(C)C)cc2)n1
Procedure, shortened: as §1

[17] = compound: CN(C)CC(=O)Nc1ccc2[nH]c(=O)c3ccccc3c2c1
Procedure, shortened: as §1

[18] = compound: CN(CCOC1=CC=C(C=C1)C[C@H]2C(=O)NC(=O)S2)C3=CC=CC=N3 (racemic) [rosiglitazone]
Procedure, shortened: as §1

[19] = compound: CN1C2=C(C3=C1C(=O)N(N=C3)CC4=CC(=CC=C4)N)SC(=C2)S(=O)C
Procedure, shortened: as §1

[20] = compound: CN1CCC(CNc2ccc3ncc(-c4cccc(OC(F)(F)F)c4)n3n2)CC1
Procedure, shortened: as §1

Measured: log2 fold change

ALKBH5 (UniProt Q6P6C2)
inactive: [1] -0.12 | [2] -0.017 | [3] -0.046 | [4] -0.031 | [5] -0.068 | [6] -0.071 | [7] -0.09 | [8] 0.162 | [9] 0.092 | [10] -0.023 | [11] 0.08 | [12] 0.109 | [13] 0.01 | [14] -0.033 | [15] -0.112 | [16] -0.058 | [17] -0.058 | [18] -0.015 | [19] -0.011 | [20] 0.041

ATG9A (UniProt Q7Z3C6)
UniProt Q7Z3C6, sequence (Q7Z3C6 whole entry, looked up): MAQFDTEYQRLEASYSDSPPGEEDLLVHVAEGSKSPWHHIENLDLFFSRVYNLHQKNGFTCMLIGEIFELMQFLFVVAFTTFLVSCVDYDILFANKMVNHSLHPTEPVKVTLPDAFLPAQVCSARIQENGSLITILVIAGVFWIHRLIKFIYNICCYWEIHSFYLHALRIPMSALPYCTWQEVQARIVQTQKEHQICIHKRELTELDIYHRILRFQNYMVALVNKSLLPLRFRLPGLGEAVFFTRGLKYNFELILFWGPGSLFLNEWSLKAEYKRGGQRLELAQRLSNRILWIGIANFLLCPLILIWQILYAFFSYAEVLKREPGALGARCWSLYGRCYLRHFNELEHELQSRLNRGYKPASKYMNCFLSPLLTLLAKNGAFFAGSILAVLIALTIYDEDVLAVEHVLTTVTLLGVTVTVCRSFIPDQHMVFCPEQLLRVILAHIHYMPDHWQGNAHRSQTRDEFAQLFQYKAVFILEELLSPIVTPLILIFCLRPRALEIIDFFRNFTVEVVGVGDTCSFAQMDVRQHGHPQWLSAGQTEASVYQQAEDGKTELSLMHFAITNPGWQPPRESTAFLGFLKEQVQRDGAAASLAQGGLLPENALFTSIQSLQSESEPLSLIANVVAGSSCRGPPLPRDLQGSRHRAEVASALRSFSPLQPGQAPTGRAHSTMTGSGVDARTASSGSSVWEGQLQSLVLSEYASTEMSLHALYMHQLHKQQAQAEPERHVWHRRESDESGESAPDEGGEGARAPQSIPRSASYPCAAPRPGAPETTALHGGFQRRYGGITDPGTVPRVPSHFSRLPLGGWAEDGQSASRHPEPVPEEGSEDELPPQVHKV
inactive: [1] -0.019 | [2] -0.017 | [3] 0.038 | [4] 0.008 | [5] -0.018 | [6] -0.006 | [7] 0.019 | [8] 0.007 | [9] 0.019 | [10] 0.045 | [11] -0.019 | [13] 0.027 | [14] -0.007 | [15] 0.002 | [16] -0.06 | [17] 0.018 | [18] 0.008 | [19] 0.058 | [20] -0.118
active: [12] -0.326

ARFGAP2 (UniProt Q8N6H7)
inactive: [1] 0.03 | [2] -0.065 | [3] -0.027 | [4] -0.04 | [5] -0.033 | [6] 0.02 | [7] 0.033 | [8] 0.021 | [9] 0.06 | [10] 0.066 | [11] -0.052 | [13] 0.067 | [14] 0.009 | [15] -0.037 | [16] 0.023 | [17] 0.017 | [18] 0.038 | [19] -0.015 | [20] -0.068
active: [12] -0.257

ATIC (UniProt P31939)
inactive: [1] 0.083 | [2] -0.022 | [3] 0.059 | [4] 0.022 | [5] -0.076 | [6] 0.025 | [7] 0.052 | [8] 0.019 | [9] -0.036 | [10] 0.013 | [11] -0.032 | [12] 0.021 | [13] 0.029 | [14] 0.04 | [15] -0.011 | [16] -0.016 | [17] 0.023 | [18] -0.012 | [19] -0.123 | [20] 0.029

AGPS (UniProt O00116)
UniProt O00116, sequence (O00116 whole entry, looked up): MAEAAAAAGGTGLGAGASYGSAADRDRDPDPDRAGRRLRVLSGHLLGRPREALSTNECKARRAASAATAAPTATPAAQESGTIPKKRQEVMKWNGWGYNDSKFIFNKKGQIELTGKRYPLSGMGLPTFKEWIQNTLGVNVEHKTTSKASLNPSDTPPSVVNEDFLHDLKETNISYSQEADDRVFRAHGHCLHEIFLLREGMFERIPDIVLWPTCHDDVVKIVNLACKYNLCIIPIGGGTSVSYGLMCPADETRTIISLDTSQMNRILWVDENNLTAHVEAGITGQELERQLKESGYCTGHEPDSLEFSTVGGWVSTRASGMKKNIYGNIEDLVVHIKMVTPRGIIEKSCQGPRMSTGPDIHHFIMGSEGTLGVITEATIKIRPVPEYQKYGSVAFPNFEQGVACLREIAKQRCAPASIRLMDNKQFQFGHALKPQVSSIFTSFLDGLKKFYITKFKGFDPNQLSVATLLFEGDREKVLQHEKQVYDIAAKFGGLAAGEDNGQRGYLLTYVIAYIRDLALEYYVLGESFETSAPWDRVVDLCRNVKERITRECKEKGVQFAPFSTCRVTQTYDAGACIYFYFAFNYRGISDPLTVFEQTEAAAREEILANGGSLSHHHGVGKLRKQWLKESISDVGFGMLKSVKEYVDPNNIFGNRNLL
active: [20] -0.212
inactive: [1] 0.126 | [2] 0.012 | [3] 0.013 | [4] -0.001 | [5] -0.084 | [6] 0.02 | [7] 0.041 | [8] -0.043 | [9] -0.033 | [10] 0.06 | [11] -0.005 | [12] -0.021 | [13] 0.002 | [14] 0.031 | [15] 0.018 | [16] -0.102 | [17] 0.039 | [18] 0.055 | [19] -0.09

AGPAT5 (UniProt Q9NUQ2)
UniProt Q9NUQ2, sequence (Q9NUQ2 whole entry, looked up): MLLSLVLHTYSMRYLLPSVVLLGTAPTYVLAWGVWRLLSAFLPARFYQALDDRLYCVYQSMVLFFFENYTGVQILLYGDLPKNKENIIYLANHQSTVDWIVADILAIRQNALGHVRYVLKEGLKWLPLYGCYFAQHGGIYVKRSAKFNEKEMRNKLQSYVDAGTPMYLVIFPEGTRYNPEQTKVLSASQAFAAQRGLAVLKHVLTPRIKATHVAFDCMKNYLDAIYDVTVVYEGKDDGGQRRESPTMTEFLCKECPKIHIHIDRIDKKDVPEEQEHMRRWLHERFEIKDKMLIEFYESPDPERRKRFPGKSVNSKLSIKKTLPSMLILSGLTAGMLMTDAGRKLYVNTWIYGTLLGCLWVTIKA
active: [12] -0.281
inactive: [1] -0.02 | [2] -0.009 | [3] 0.012 | [4] -0.068 | [5] -0.061 | [6] 0.008 | [7] 0.095 | [8] -0.088 | [9] -0.05 | [10] 0.015 | [11] -0.169 | [13] -0.068 | [14] 0.007 | [15] 0.023 | [16] -0.13 | [17] 0 | [18] 0.01 | [19] -0.067 | [20] -0.25

BECN1 (UniProt Q14457)
inactive: [1] -0.04 | [2] 0.029 | [3] 0 | [4] 0.04 | [5] 0.015 | [6] 0.055 | [7] -0.01 | [8] -0.024 | [9] -0.018 | [10] -0.012 | [11] 0.069 | [12] -0.003 | [13] 0.029 | [14] 0.07 | [15] 0.053 | [16] -0.107 | [17] -0.003 | [18] 0.013 | [19] 0.024 | [20] 0.009

ATAD1 (UniProt Q8NBU5)
UniProt Q8NBU5, sequence (Q8NBU5 whole entry, looked up): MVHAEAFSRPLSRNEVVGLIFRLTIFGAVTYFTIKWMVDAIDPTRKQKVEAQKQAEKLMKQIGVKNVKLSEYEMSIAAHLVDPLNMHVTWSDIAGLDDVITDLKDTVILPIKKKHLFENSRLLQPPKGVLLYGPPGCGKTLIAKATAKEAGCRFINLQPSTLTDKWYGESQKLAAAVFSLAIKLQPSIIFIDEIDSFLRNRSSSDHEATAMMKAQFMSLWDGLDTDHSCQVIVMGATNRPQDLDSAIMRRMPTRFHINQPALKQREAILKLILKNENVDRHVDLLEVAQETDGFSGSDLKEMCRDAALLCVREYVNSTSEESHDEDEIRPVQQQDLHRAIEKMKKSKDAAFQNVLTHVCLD
inactive: [1] 0.019 | [2] -0.034 | [3] 0.012 | [4] -0.012 | [5] -0.305 | [6] 0.076 | [7] 0.022 | [8] 0.045 | [9] 0.046 | [10] 0.055 | [11] -0.008 | [12] -0.127 | [13] 0.056 | [14] 0.065 | [15] -0.013 | [16] -0.027 | [17] 0.064 | [18] 0.021 | [19] -0.033 | [20] -0.046

BRAP (UniProt Q7Z569)
inactive: [1] 0.057 | [2] 0.075 | [3] 0.023 | [4] 0.029 | [5] -0.031 | [6] 0.037 | [7] 0.151 | [8] 0.08 | [9] -0.081 | [10] 0.08 | [11] -0.092 | [12] -0.23 | [13] 0.033 | [14] -0.093 | [15] -0.02 | [16] 0.086 | [17] 0.02 | [18] 0.02 | [19] 0.06 | [20] -0.158

ARGLU1 (UniProt Q9NWB6)
UniProt Q9NWB6, sequence (Q9NWB6 whole entry, looked up): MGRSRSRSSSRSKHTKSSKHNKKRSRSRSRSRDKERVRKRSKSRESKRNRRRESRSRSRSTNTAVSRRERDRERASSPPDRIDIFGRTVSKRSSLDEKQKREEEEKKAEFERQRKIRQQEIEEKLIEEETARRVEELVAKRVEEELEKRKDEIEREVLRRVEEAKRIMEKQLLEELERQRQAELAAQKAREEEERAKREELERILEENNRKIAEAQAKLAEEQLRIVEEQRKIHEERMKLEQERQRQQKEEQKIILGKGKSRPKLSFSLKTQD
inactive: [1] 0.046 | [2] 0.055 | [3] -0.136 | [4] -0.044 | [5] 0.147 | [6] 0.061 | [7] -0.045 | [8] -0.009 | [9] 0.001 | [10] -0.075 | [11] 0.094 | [12] -0.004 | [13] 0.033 | [14] -0.106 | [15] 0.024 | [16] 0.138 | [17] 0.003 | [18] 0.012 | [19] 0.068 | [20] 0

ACSL3 (UniProt O95573)
UniProt O95573, sequence (O95573 whole entry, looked up): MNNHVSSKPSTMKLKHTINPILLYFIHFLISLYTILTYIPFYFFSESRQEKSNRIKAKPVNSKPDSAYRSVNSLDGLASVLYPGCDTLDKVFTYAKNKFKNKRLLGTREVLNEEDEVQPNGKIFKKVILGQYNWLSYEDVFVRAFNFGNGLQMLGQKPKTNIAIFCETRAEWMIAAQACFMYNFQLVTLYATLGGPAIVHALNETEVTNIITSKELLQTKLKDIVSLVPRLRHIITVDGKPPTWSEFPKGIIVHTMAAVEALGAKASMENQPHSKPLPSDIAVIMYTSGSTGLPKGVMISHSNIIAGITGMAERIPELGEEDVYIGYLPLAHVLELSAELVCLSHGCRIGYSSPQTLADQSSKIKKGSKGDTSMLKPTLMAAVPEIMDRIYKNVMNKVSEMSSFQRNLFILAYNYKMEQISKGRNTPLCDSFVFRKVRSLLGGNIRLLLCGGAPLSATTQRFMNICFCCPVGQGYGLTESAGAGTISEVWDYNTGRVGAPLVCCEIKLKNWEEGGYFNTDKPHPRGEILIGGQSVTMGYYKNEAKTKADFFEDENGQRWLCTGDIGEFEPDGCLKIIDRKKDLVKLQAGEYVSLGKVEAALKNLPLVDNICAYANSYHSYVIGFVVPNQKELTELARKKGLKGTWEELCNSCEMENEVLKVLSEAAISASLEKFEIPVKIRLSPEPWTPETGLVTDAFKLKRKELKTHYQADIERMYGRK
active: [12] -0.23 | [18] 0.642
inactive: [1] 0.005 | [2] -0.051 | [3] 0.1 | [4] 0.029 | [5] 0.008 | [6] 0 | [7] 0.038 | [8] -0.016 | [9] 0.032 | [10] 0.039 | [11] -0.062 | [13] 0.022 | [14] 0.048 | [15] -0.049 | [16] -0.042 | [17] 0.024 | [19] -0.036 | [20] -0.1

B4GALNT1 (UniProt Q00973)
inactive: [1] 0.075 | [2] -0.028 | [3] -0.109 | [4] 0.005 | [5] 0.096 | [6] -0.172 | [7] -0.044 | [8] -0.028 | [9] -0.123 | [10] 0.104 | [11] -0.243 | [12] -0.097 | [13] -0.115 | [14] -0.059 | [15] 0.078 | [16] 0.01 | [17] 0.143 | [18] 0.025 | [19] -0.103 | [20] 0.173

BLOC1S3 (UniProt Q6QNY0)
UniProt Q6QNY0, sequence (Q6QNY0 whole entry, looked up): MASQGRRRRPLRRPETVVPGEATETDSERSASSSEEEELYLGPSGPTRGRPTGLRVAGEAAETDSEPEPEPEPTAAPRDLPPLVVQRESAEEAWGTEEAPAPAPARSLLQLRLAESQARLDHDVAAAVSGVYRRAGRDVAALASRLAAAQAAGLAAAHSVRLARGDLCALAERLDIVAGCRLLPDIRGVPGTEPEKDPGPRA
inactive: [1] -0.03 | [2] 0.049 | [3] 0.046 | [4] 0.052 | [5] -0.031 | [6] -0.049 | [7] -0.029 | [8] -0.058 | [9] -0.016 | [10] 0.021 | [11] 0.024 | [12] 0.018 | [13] -0.04 | [14] -0.011 | [15] 0.005 | [16] -0.017 | [17] 0.058 | [18] 0.048 | [19] -0.062 | [20] -0.01

ADD1 isoform 3 (UniProt P35611)
UniProt P35611, sequence (P35611 whole entry, looked up): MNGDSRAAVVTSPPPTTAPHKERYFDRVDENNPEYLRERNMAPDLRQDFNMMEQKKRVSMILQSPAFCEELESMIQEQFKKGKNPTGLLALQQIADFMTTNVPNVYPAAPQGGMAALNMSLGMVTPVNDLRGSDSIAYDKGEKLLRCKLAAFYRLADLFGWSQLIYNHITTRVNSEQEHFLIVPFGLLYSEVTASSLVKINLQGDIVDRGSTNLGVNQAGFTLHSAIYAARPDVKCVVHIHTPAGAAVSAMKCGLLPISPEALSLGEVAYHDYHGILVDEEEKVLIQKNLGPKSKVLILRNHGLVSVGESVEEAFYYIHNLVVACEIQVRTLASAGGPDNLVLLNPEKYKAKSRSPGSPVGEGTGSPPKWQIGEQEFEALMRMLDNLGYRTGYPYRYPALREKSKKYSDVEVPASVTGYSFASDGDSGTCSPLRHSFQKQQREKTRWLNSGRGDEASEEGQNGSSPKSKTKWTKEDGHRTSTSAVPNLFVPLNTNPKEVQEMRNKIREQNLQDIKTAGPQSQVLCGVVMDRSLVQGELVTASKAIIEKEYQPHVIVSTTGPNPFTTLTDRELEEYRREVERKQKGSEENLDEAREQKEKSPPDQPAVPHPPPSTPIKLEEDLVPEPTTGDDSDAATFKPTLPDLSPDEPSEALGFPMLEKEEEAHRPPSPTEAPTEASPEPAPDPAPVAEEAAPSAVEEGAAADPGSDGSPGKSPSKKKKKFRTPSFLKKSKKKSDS
inactive: [1] -0.015 | [2] -0.031 | [3] -0.026 | [4] 0.015 | [5] 0.025 | [6] -0.059 | [7] 0.013 | [8] -0.025 | [9] -0.015 | [10] -0.022 | [11] 0.077 | [12] 0.015 | [13] -0.015 | [14] -0.012 | [15] -0.007 | [16] 0.011 | [17] -0.039 | [18] -0.004 | [19] -0.055 | [20] 0.053

ADD3 (UniProt Q9UEY8)
UniProt Q9UEY8, sequence (Q9UEY8 whole entry, looked up): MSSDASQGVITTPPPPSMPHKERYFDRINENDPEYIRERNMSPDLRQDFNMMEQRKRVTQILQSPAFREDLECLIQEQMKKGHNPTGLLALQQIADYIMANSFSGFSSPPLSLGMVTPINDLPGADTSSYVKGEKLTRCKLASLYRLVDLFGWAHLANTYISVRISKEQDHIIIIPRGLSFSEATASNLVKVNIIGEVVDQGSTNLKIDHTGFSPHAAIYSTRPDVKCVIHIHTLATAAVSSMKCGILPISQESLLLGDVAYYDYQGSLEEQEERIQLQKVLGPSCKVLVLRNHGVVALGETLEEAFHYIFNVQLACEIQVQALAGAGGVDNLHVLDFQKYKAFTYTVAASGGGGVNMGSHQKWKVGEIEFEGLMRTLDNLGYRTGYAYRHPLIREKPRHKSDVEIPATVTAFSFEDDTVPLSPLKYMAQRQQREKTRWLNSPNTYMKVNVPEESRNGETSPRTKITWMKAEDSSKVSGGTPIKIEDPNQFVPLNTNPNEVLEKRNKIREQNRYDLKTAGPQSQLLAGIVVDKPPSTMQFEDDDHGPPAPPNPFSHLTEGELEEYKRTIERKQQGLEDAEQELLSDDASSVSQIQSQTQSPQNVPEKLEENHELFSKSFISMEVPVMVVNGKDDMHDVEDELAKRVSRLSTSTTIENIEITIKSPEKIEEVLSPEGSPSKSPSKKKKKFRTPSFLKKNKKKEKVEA
inactive: [1] 0.024 | [2] 0.016 | [3] -0.015 | [4] -0.003 | [5] 0.021 | [6] -0.021 | [7] 0.006 | [8] -0.013 | [9] -0.043 | [10] -0.01 | [11] 0.098 | [12] 0.056 | [13] -0.024 | [14] 0.014 | [15] 0.01 | [16] 0.054 | [17] -0.03 | [18] -0.006 | [19] -0.056 | [20] -0.023

BZW2 (UniProt Q9Y6E2)
active: [12] -0.367 | [20] -0.298
inactive: [1] 0.009 | [2] -0.007 | [3] 0.043 | [4] 0.062 | [5] -0.034 | [6] 0.012 | [7] 0.058 | [8] -0.025 | [9] 0.011 | [10] 0.044 | [11] -0.193 | [13] 0.042 | [14] 0.043 | [15] -0.019 | [16] -0.016 | [17] 0.02 | [18] 0.046 | [19] -0.037
